About 79,000 compounds went through this panel and 15% of them were active in at least one assay; those are over-represented in the sample as a whole. No stated cut-off is given here; in the data, active means growth inhibition above about 70%; inactive means the rest. Where a SMILES comes first, the peptide text is derived from it. The star is where a group is joined. Boc = CC(C)(C)OC(=O)*
Tests used:
[1] = NCI Yeast Anticancer Drug Screen. Data for the rad50 strain (AID 155);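 further: 0% = growth of vehicle-only cultures of the same strain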; settings: S. cerevisiae rad50 strain growth inhibition; at 50.0 µM; hits give high values
Procedure, shortened: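 Growth of the mutant yeast was measured after compound exposure and referenced to vehicle-treated cultures.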

[2] = NCI Yeast Anticancer Drug Screen. Data for the mec2-1 strain (AID 157); settings: S. cerevisiae mec2-1 strain, at 50.0 µM, hits give high values
Procedure, shortened: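 Using mec2-1 yeast: add compound, measure growth, express inhibition versus vehicle-treated cultures.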

[3] = NCI Yeast Anticancer Drug Screen. Data for the sgs1 mgt1 strain (AID 161);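 further: 0% = growth of cultures given vehicle only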; settings: S. cerevisiae sgs1 mgt1 strain, at 50.0 µM, hits give high values
Procedure, shortened: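 This yeast growth screen uses a strain with defined DNA-repair lesions; compound-treated growth is compared with vehicle-treated growth.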

[4] = NCI Yeast Anticancer Drug Screen. Data for the cln2 rad14 strain (AID 165);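 further: 0% = growth equal to vehicle treated cultures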; settings: S. cerevisiae cln2 rad14 strain, at 50.0 µM, hits give high values
Procedure, shortened: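 Yeast strain cln2 rad14, bearing defects in cell cycle control and DNA repair, serves as the test system; values reflect growth inhibition compared with vehicle.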

[5] = NCI Yeast Anticancer Drug Screen. Data for the bub3 strain (AID 167); settings: S. cerevisiae bub3 mutant strain, at 50.0 µM, hits give high values
Procedure, shortened: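 Whole-cell yeast assay. The mutant strain was incubated with compounds, and growth inhibition was determined by comparison with vehicle-treated cells.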

[6] = NCI Yeast Anticancer Drug Screen. Data for the mlh1 rad18 strain (AID 175); settings: S. cerevisiae mlh1 rad18 strain growth inhibition; at 50.0 µM; hits give high values
Procedure, shortened: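 Steps: expose repair-defective yeast to compound; measure growth; express inhibition against vehicle-treated controls.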

Measured: growth inhibition

O=C(/C=C/c1c(-c2ccccc2)[nH]c2ccccc12)c1cccc([N+](=O)[O-])c1
inactive: [1] 43% | [2] 17.1% | [3] 42% | [4] 20.9% | [5] 19.9% | [6] 36.2%

CCOC(=O)c1cc2cc([N+](=O)[O-])ccc2[nH]1
inactive: [1] 10% | [2] 9.5% | [3] 0% | [4] 5.65% | [5] -7.2% | [6] 16.4%

COC1OC2COC(c3ccccc3)OC2C(OS(=O)(=O)c2ccc(Br)cc2)C1OS(=O)(=O)c1ccc(Br)cc1 (stereo not drawn)
inactive: [1] -10.5% | [2] 13.7% | [3] -1.3% | [4] -14.7% | [5] -11.8% | [6] 21.6%

CN1C(=O)C2C(C1=O)[C@H]1c3ccccc3C=CN1[C@@H]2C(=O)c1ccccc1 (stereo partly drawn)
inactive: [1] 13.2% | [2] 7.7% | [3] -0.25% | [4] 0.6% | [5] -3.8% | [6] 10.1%

O=C(N/N=C\c1ccc(Cl)cc1Cl)c1ccc(F)cc1
inactive: [1] -10.5% | [2] -10.8% | [3] -7.75% | [4] 0.3% | [5] -1.15% | [6] -4.1%

CN=S(=O)(OCCCCOS(=O)(=NC)c1ccc(C)cc1)c1ccc(C)cc1 (stereo not drawn)
inactive: [1] 10.6% | [2] -14.4% | [3] -26.4% | [4] -22.8% | [5] -23.4% | [6] -71.5%

COC(=O)C1=C(C(=O)OC)N(C(C)C)[C@H]2C(C(=O)OC)=C(C(=O)OC)N(C(C)C)[C@@H]12
inactive: [1] 0.2% | [2] -9.75% | [3] -19.4% | [4] 5.75% | [5] -34.8% | [6] 13.3%

Cc1ccc(S(=O)(=O)N/N=C/C(C)c2cccnc2)cc1 (stereo not drawn)
inactive: [1] -9% | [2] 6.8% | [3] 4% | [4] 13.6% | [5] 5.9% | [6] 7.05%

Cc1ccc(C(=O)/C=C\c2ccc(Cl)c(Cl)c2)cc1
inactive: [1] -14.9% | [2] -5.8% | [3] 23.3% | [4] -5.5% | [5] 35.7% | [6] 5.6%

COCCCNC(=S)N/N=C/c1ccccc1O
inactive: [1] -2.4% | [2] -31.1% | [3] 16.6% | [4] 12.2% | [5] 11.2% | [6] 4%

O=C1CCCC(=O)N1CCCO
inactive: [1] 10.1% | [2] -6.4% | [3] -24.2% | [4] -91% | [5] -6.4% | [6] 6.5%

O=C(NCCCN1CC2CCCC2C1)C(c1ccccc1)c1ccccc1 (stereo not drawn)
inactive: [1] -22.9% | [2] -2.55% | [3] -41.8% | [4] -5.3% | [5] -10.7% | [6] -24.3%

O=C(NC(Cc1cccnc1)C(=O)O)c1ccccc1 (stereo not drawn)
inactive: [1] 2.85% | [2] 11.4% | [3] 8.55% | [4] -16.4% | [5] 12.9% | [6] 7.65%

N#CC(NC12CC3CC(CC(C3)C1)C2)c1ccc2c(c1)OCO2 (stereo not drawn)
inactive: [1] -14.9% | [2] -5.6% | [3] -20.9% | [4] -17.1% | [5] -47.8% | [6] -44.4%

CNC(=O)CNC(=O)C(NC(=O)CNC(=O)C1CCCN1C(=O)C(C)NC(=O)C(NC(=O)OC(C)(C)C)C(C)C)C(C)C (stereo not drawn) (Boc-VAPGVG-NHMe; configuration not given here)
inactive: [1] -12.9% | [2] -23.6% | [3] -11.8% | [4] -11% | [5] -16.2% | [6] -18.2%

CCOC(CN(C(C)C)C(C)C)OCC
inactive: [1] -16.4% | [2] -16.8% | [3] 8% | [4] 13.8% | [5] -16.6% | [6] 14.9%

CC(=O)O[C@H]1CC[C@@]2(C)[C@@H](CC[C@@H]3[C@@H]2CC(=O)[C@]2(C)[C@@H]4[C@H](C[C@@H]32)O[C@]2(CC[C@@H](C)CO2)[C@H]4C)C1
inactive: [1] -11.7% | [2] -12.2% | [3] -11.8% | [4] -13.2% | [5] -34.6% | [6] 2.3%

CCC(C1=CCCCC1)c1nc2c([nH]1)c(=O)n(C)c(=O)n2C (stereo not drawn)
inactive: [1] 7.95% | [2] 8.5% | [3] 23.6% | [4] 8.65% | [5] 17.6% | [6] 45.5%

— PubChem BioAssay (NCI)
